Laboratory results reported in PubChem BioAssay (EPA / NIEHS).
Records with an inconclusive call do not appear. Activity calls are given as the source filed them. How the source made its calls, unless noted: active means hit-call score of the fitted dose curve at least 0.9, where 1 is the maximum; inconclusive means response in the unintended direction; inactive means score below 0.9.

What was measured:
[1] = Tanguay_ZF_120hpf_CFIN_legacy: (Legacy) Oregon State University Tanguay Lab 120 Hour Post-fertilization zebrafish Assay for Caudal Fin Malformation (AID 2283649)
In short: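 Binary presence or absence of caudal fin malformation at 120 hpf, read by brightfield microscopy, with DMSO as baseline. Larvae came from 5D wild-type embryos exposed statically from 6 hpf at 28C after pronase dechorionation.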

[2] = Tanguay_ZF_120hpf_PIG_legacy: (Legacy) Oregon State University Tanguay Lab 120 Hour Post-fertilization zebrafish Assay for Pigmentation Malformation (AID 2283650)
In short: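 Tropical 5D wild-type zebrafish embryos, dechorionated with pronase at 4 hpf, were exposed singly from 6 hpf to 120 hpf statically at 28C in sealed, dark plates with 0.64% DMSO; pigmentation scored present/absent by brightfield microscopy, fitted against DMSO.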

[3] = Tanguay_ZF_120hpf_SWIM_legacy: (Legacy) Oregon State University Tanguay Lab 120 Hour Post-fertilization zebrafish Assay for Swim Bladder Malformation (AID 2283654);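 further: swim bladder malformation in each larva scored yes or no under brightfield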
In short: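 Dechorionated Tropical 5D wild-type embryos, placed singly from 6 hpf, were statically exposed at 28C to 120 hpf with 0.64% DMSO final; swim bladder malformation was scored present/absent by brightfield microscopy, gain of signal relative to DMSO controls.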

[4] = Tanguay_ZF_120hpf_TRUN_legacy: (Legacy) Oregon State University Tanguay Lab 120 Hour Post-fertilization zebrafish Assay for Truncated Body (AID 2283655)
In short: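 Truncated body is recorded as a binary endpoint at 120 hpf by brightfield imaging of wild-type 5D larvae. Exposure runs statically from 6 hpf at 28C with 0.64% DMSO; embryos dying earlier are not scored.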

[5] = Tanguay_ZF_120hpf_NC_legacy: (Legacy) Oregon State University Tanguay Lab 120 Hour Post-fertilization zebrafish Assay for Notochord and Tail Malformation (AID 2283656)
In short: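 Dechorionated Tropical 5D wild-type zebrafish embryos, one per well from 6 hpf, statically exposed to 120 hpf at 28C in 0.64% DMSO final. Notochord distortion scored present/absent by brightfield; dead embryos excluded.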

[6] = Tanguay_ZF_120hpf_CIRC_legacy: (Legacy) Oregon State University Tanguay Lab 120 Hour Post-fertilization zebrafish Assay for Circulatory Malformation (AID 2283651)
In short: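 Read-out: presence or absence of circulatory malformation at 120 hpf, scored by brightfield microscopy, fitted in the gain-of-signal direction against DMSO baseline. Wild-type 5D larvae were exposed from 6 hpf after enzymatic chorion removal.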

[7] = read-out: kallikrein-3 (KLK3), KLK3 (gene 354); experiment: LTEA_HepaRG_KLK3: Life Technologies and Expression Analysis (LTEA) Assay for kallikrein-3 (KLK3) using HepaRG (AID 2283652; active means hit-call score of the fitted dose curve at least 0.9, where 1 is the maximum; inactive means score below 0.9); conditions: mRNA level, 48 h; actives raise or lower the signal
In short: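 Differentiated human HepaRG cells in serum-free induction medium exposed 48 h in duplicate, eight-point half-log series from 100 uM in 0.5% DMSO. KLK3 mRNA by qRT-PCR, normalised to ACTB, GAPDH, POLR2A; bidirectional fit versus DMSO.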

[8] = read-out: solute carrier (SLC22A6), SLC22A6 (gene 9356); experiment: LTEA_HepaRG_SLC22A6: Life Technologies and Expression Analysis (LTEA) Assay for solute carrier (SLC22A6) using HepaRG (AID 2283653; active means hit-call score of the fitted dose curve at least 0.9, where 1 is the maximum; inactive means score below 0.9); conditions: mRNA level, 48 h; actives raise or lower the signal
Experimental: LTEA_HepaRG is a cell based, multiplexed-readout assay that uses HepaRG, a human liver cell line, with measurements taken at 48 hours after chemical dosing on a 96-well plate.LTEA_HepaRG_SLC22A6 is one of 102 assay component(s) measured in the LTEA HepaRG cell culture assay. It is a marker of NR mediated transport.Data from the assay component LTEA_HepaRG_SLC22A6 was analyzed into 1 endpoint. This assay endpoint, LTEA_HepaRG_SLC22A6, was analyzed with bidirectional fitting relative to DMSO as the negative control and baseline of activity. Using a type of inducible reporter, measures of mRNA induction for gain or loss-of-signal activity can be used to understand regulation of transcription factor activity. To generalize the intended target to other relatable targets, this assay endpoint is annotated to the transporter intended target family, where the subfamily is organic anion transporter.
A total of 1060 chemcials from the ToxCast library were tested in eight-point concentration-response experiments. Cell culture and cytotoxicity assays were conducted at Thermo Fisher Scientific's Custom Services facility (Madison, WI). A single lot of human HepaRG cells (Thermo Fisher Scientific, Frederick, MD) was used for the cell culture experiments. 96-well format collagen type I coated plates of human HepaRG cells were prepared using established methods. Briefly, cryopreserved HepaRG cells were thawed, plated at a density of approximately 100,000 cells/well in HepaRG Thaw, Plate, and General Purpose media (HPRG770, Thermo Fisher Scientific), and incubated for 48 hours. 0.5% DMSO was selected as vehicle control to balance the requisite need of DMSO in HepaRG cultures to maintain differentiation (for example, baseline metabolism, proportions of hepatocytes vs. cholangiocytes), while enabling further hepatic receptor pathway activation (for example, PXR and CAR) in response to chemical exposure. 48 hours after plating, the culture medium was replaced with HepaRG Serum-Free Incudtion Media. Cells were exposed to each test chemical in duplicate and maintained in CO2 incubators for another 48 hours. Chemical plates were thawed to room temperature and 200x concentrations of treatment groups were prepared. 8-point conentration-reponse curves were made with the highest exposure at 100 uM, followed by half-log dilutions, all in 0.5% DMSO. Each test plate contained variouse controls, induction positive controls (1mM phenobarbital), cytotoxicity positive controls ([…] aflatoxin B1), vehicle controls (0.5% DMSO), and total lysis controls (0.5% DMSO). Cell morphology images were taken using an Essen IncuCyte FLR automated microscope, with six 96-well plates imaged in about 24 minutes. Images were captured and exported and JPEG files. Spent culture media was transfered to black-well plates for the LDH assay, and remaining media was sorted at -80 C for later use. Cells were treated with RLT buffer and frozen until shipped for gene expression analysis. Total RNA was isolated from the cell suspension in 75 uL of Buffer RLT (Qiagen, Germantown, MD 20874) by Quintiles/Expression Analysis (Durham, NC) using a custom isolation procedure. Total RNA from each plate well was transferred to a preamplification plate. Fluidigm's 96.96 Dynamic ArrayTM (Fluidigm, Amsterdam, the Netherlands) technology was used for gene expression analyses by quantitative reverse transcription polymerase chain reaction (qRT-PCR, performed by Quintiles/Expression Analysis, Durham, NC)89. Standard TaqManTM Assays (Applied Biosystems/ThermoFisher Scientific, Foster City, CA) were used to assess the expression of 93 genes selected based on their selectivity and sensitivity to important hepatic receptors known to be modulated by environmental chemicals; importance in human hepatocyte functionality; and hepatotoxicity. […]

[9] = read-out: solute carrier (SLC10A1), SLC10A1 (gene 6554); experiment: LTEA_HepaRG_SLC10A1: Life Technologies and Expression Analysis (LTEA) Assay for solute carrier (SLC10A1) using HepaRG (AID 2283657; active means hit-call score of the fitted dose curve at least 0.9, where 1 is the maximum; inactive means score below 0.9); conditions: mRNA level, 48 h; actives raise or lower the signal
In short: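 Differentiated HepaRG cells were plated 48 h, then exposed in serum-free induction medium for 48 h to 8 concentrations (top 100 uM, half-log steps, 0.5% DMSO). SLC10A1 mRNA was quantified by qRT-PCR normalized to ACTB, GAPDH, POLR2A; bidirectional fit versus DMSO.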

[10] = read-out: matrix metalloproteinase-1 (MMP1), MMP1 (gene 4312); experiment: LTEA_HepaRG_MMP1: Life Technologies and Expression Analysis (LTEA) Assay for matrix metalloproteinase-1 (MMP1) using HepaRG (AID 2283658; active means hit-call score of the fitted dose curve at least 0.9, where 1 is the maximum; inactive means score below 0.9); conditions: mRNA level, 48 h; actives raise or lower the signal
In short: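 HepaRG, ~100,000 cells/well, 48 h pre-culture; serum-free induction medium; test chemical 8 conc (max 100 uM, half-log), duplicate, 48 h; 0.5% DMSO; qRT-PCR MMP1, housekeeping-normalized; gain/loss fit vs DMSO.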

Measured: AC50

COc1cc(C(=O)NC2CCN(C)CC2)ccc1Nc1ncc2c(n1)N(C1CCCC1)CC(F)(F)C(=O)N2C
active: [4] 31 µM | [5] 33 µM
inactive: [1] | [2] | [3]

O=C(O)c1ccccc1C(=O)OCc1ccccc1
inactive: [1] | [2] | [6] | [3] | [5]

C[C@]12CC[C@@H]3c4ccc(O)cc4CC[C@H]3[C@@H]1CCC2=O
inactive: [1] | [2] | [3] | [4] | [5]

CCO[Si](CCCNC(N)=O)(OCC)OCC
inactive: [2] | [6] | [3] | [4] | [5]

CCCOC(=O)c1cc(O)c(O)c(O)c1
inactive: [2] | [6] | [7] | [8] | [3] | [4] | [5] | [9] | [10]

O=C1O[C@H]([C@@H](O)CO)C(O)=C1O
inactive: [1] | [2] | [6] | [4] | [5]

Clc1ccccc1C(c1ccccc1)(c1ccccc1)n1ccnc1
inactive: [1] | [6] | [3] | [5]

Cc1occc1C(=O)Nc1ccc(C(=O)N2CCC(F)(F)/C(=C\C(=O)N3CCC(N4CCCCC4)CC3)c3ccccc32)cc1
active: [9] 41.9 µM
inactive: [1] | [2] | [8] | [4] | [5] | [10]

CC(C)(O)c1ccc(CNC(=O)c2cccnc2Oc2ccc3nonc3c2)cc1
inactive: [1] | [6] | [3] | [4]
